# Source: PubChem BioAssay AID720513 (Broad Institute, 2013)
# Screen size: about 2,100 compounds; about 480 (23%) were called active. About 5% were inconclusive and are not listed.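 The calls were made as follows: active = fitted curve reaches 40% activation at or below the top valid concentration, in every replicate test; inconclusive = replicate tests disagree on the call; inactive = the rest, including activity in the opposite direction.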 A selection follows. A call without a number means that no potency is given here. Potency and affinity values are given separately.
# Experiment: activators raising PGC1a acetylation in cells, dose response, cell-based, cherry-picked samples, set 6 (AID 720513);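 also: cells made to overexpress flag tagged PGC1a plus GCN5 acetyltransferase by viral infection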
# Conditions: U2OS PGC1a acetylation AlphaLISA, overnight, 0 = neutral, -100 = inhibitor control; series mostly up to 19.5 µM
row,SMILES,outcome
1,COc1ccc(N(Cc2cc3cc(OC)ccc3[nH]c2=O)S(C)(=O)=O)cc1,inactive
2,COc1ccc(Oc2c(Cl)cnn(-c3ccccc3)c2=O)cc1,inactive
3,O=C(Nc1ccccc1)Nc1cc(Cl)cc(Cl)c1,inactive
4,C[C@H](CO)N1C[C@H](C)[C@@H](CN(C)C(=O)Nc2ccc(F)cc2)Oc2ncc(C#CC3CC3)cc2C1=O,inactive
5,O=C(c1ccco1)N1CCN(c2ncnc3scc(-c4cccs4)c23)CC1,inactive
6,COc1ccc(C2CC(c3cccs3)=NN2c2nc(C)c(C(C)=O)s2)cc1OC (stereo unspecified),inactive
7,CCOC(=O)C1CCN(C(=O)CSc2ccc(Br)cc2)CC1,inactive
8,COc1ccccc1Oc1ccc2c(c1)C(=O)N(c1ccc(C)cc1)C2=O,inactive
9,O=C(O)c1cc(N2CCCCC2)ccn1,inactive
10,N#Cc1sc2nccc(Nc3ccccc3)c2c1N,inactive
11,c1ccc(N2CCN(C3CC4CCC3C4)CC2)cc1 (stereo unspecified),inactive
12,COc1ccc(C(=O)Nc2ccc(S(=O)(=O)Nc3cc(C)nc(C)n3)cc2)cc1,inactive
13,Cc1ccc(OC[C@H](O)[C@H](C)NC(C)C)c2c1CCC2,inactive
14,CN(C)c1ccc(Sc2ccc3nc(N)nc(N)c3c2)cc1,inactive
15,O=C(Nc1cccc(F)c1)N1CC(=O)N2[C@@H](CO)[C@@H](c3ccc(C#Cc4cccnc4)cc3)[C@@H]2C1,inactive
16,CCCCCSc1nnc(C)c(=O)[nH]1,inactive
17,O=C(CC1CC1)N[C@H]1CC[C@@H](CCNS(=O)(=O)c2ccc(Cl)cc2)O[C@@H]1CO,inactive
18,CCOC(=O)c1c(-c2ccco2)csc1NC(=O)COC(=O)c1cnccn1,inactive
19,CCOC(=O)NC(=O)CSc1nnnn1-c1ccc(C)cc1,inactive
20,O=C(C[C@H]1CC[C@H](NC(=O)C2CCC2)[C@@H](CO)O1)NCC1CC1,inactive
21,Cc1ccccc1-c1ccc(C2[C@@H]3CN(C(=O)Nc4cccc(F)c4)C[C@H]2N3)cc1 (stereo partly specified),inactive
22,O=C(Nc1ccc(F)cc1)N1CCCCN2[C@H](CO)[C@@H](c3ccc(C#Cc4ccccc4)cc3)[C@H]2C1,inactive
23,COCCN(C(=O)CSc1nn(-c2ccc(F)cc2)c(=S)s1)c1c(N)n(CC(C)C)c(=O)[nH]c1=O,inactive

row,SMILES,outcome
1,COc1ccccc1CNS(=O)(=O)c1cc(C)ccc1OC,inactive
2,C[C@@H]1CN([C@@H](C)CO)C(=O)CCCn2nncc2CO[C@H]1CN(C)Cc1ccc(O)cc1,inactive
3,CCOc1ccc(N(CC(=O)Nc2ccccc2OC)S(=O)(=O)c2ccccc2)cc1,inactive
4,C[C@@H]1CCCCO[C@H](CN(C)Cc2ccc3c(c2)OCO3)[C@@H](C)CN([C@@H](C)CO)C(=O)c2cc(NC(=O)Nc3ccc(C(F)(F)F)cc3)ccc2O1,inactive
5,CC(=O)c1cccc(-c2ccnc3c2CC(C(=O)NCC2CC2)O3)c1 (stereo unspecified),inactive
6,O=C(NCc1ccccc1)C1Cc2c(-c3ccc4c(c3)OCO4)ccnc2O1 (stereo unspecified),inactive
7,O=C(CSc1nnc(-c2ccncc2)n1-c1ccc(Cl)cc1)NCc1cccs1,inactive
8,CC(=O)c1cccc(-c2ccnc3c2CC(C(=O)Nc2ccc4c(c2)OCO4)O3)c1 (stereo unspecified),inactive
9,COc1ccc(-c2[nH]ncc2-c2ccc3c(c2)OCCO3)c(O)c1,inactive
10,Cn1nc(C(=O)N2CCCCC2)c2c1-c1ccccc1S(=O)(=O)C2,inactive
11,CC(C)(C)c1ccc(-n2nc(C#N)c(Cl)cc2=O)cc1,inactive
12,Cc1cc(-c2c(C)[nH]n(-c3ccc(Cl)cc3)c2=O)n(-c2ccccc2)n1,inactive
13,COc1ccc(CN(C)C[C@@H]2OCCCC[C@@H](C)Oc3ccc(NS(C)(=O)=O)cc3C(=O)N([C@H](C)CO)C[C@@H]2C)cc1,inactive
14,CC(C)(C)NS(=O)(=O)c1ccc(-c2csnn2)s1,inactive
15,CC(C)CC#Cc1ccc2c(c1)O[C@H](CN(C)C)[C@@H](C)CN([C@H](C)CO)S2(=O)=O,inactive
16,CCC1(CC)Cc2ccccc2-c2nc(CN(C)C)[nH]c(=O)c21,inactive
17,COc1cc(C(C)=O)ccc1OCC(O)CN1CCN(c2ccc(C)c(C)c2)CC1 (stereo unspecified),inactive
18,CC(=O)c1ccc(N2CCN(S(=O)(=O)c3csc(C(N)=O)c3)CC2)cc1,inactive
19,COc1ccc(-c2cnc3c(c2)C(=O)N([C@H](C)CO)C[C@H](C)[C@@H](CN(C)C(=O)C2CC2)O3)cc1,inactive
20,C[C@@H]1CN([C@H](C)CO)C(=O)c2cc(-c3ccccc3)cnc2O[C@@H]1CN(C)C(=O)Cc1ccccc1,inactive
21,COc1ccc(-c2cnc3c(c2)C(=O)N([C@H](C)CO)C[C@H](C)[C@@H](CN(C)C(=O)C2CCC2)O3)cc1,inactive
22,COc1ccc(CN(C)C[C@H]2Oc3ccc(NC(=O)Cc4cn(C)c5ccccc45)cc3CC(=O)N([C@@H](C)CO)C[C@@H]2C)cc1,inactive
23,C[C@@H]1CN([C@H](C)CO)C(=O)CCCn2cc(nn2)CO[C@@H]1CN(C)C(=O)OCc1ccccc1,inactive

row,SMILES,outcome
1,CCCCC(C(=O)O)C(C)CC(=O)Nc1nncs1 (stereo unspecified),inactive
2,C[C@@H]1CN([C@@H](C)CO)C(=O)c2cc(C3=CCCC3)cnc2O[C@H]1CN(C)C(=O)Nc1cccc(F)c1,inactive
3,CCOc1ccc(CN2CCNC(=O)C2CC(=O)NCc2ccccn2)cc1 (stereo unspecified),inactive
4,CSCCC(NC(=O)OC(C)(C)C)C(=O)Oc1ccc2c(=O)c(-c3ccc4c(c3)OCCO4)coc2c1 (stereo unspecified),inactive
5,O=C(C1CCCO1)N1CCN(Cc2c(O)ccc3ccccc23)CC1 (stereo unspecified),inactive
6,C[C@@H]1CCCCO[C@H](CN(C)Cc2ccc(C(F)(F)F)cc2)[C@H](C)CN([C@@H](C)CO)C(=O)c2cc(NC(=O)NC3CCCCC3)ccc2O1,inactive
7,COc1cccc(-c2noc(C3CCCN(C(=O)Cc4ccccc4)C3)n2)c1 (stereo unspecified),inactive
8,COc1ccc(CN(Cc2cccn2C)S(=O)(=O)c2ccccc2)cc1,inactive
9,C[C@H](CO)N1C[C@H](C)[C@H](CN(C)Cc2ccccc2)Oc2cc(Br)ccc2S1(=O)=O,inactive
10,C[C@H]1CN([C@@H](C)CO)S(=O)(=O)c2ccc(Br)cc2O[C@H]1CN(C)S(C)(=O)=O,inactive
11,COc1ccccc1C(NC(C)=O)c1cc(Cl)c2cccnc2c1O (stereo unspecified),inactive
12,CC(=O)c1cccc(-c2ccnc3c2CC(C(=O)NCc2ccco2)O3)c1 (stereo unspecified),inactive
13,CC(c1ccco1)N(C(=O)c1cc(Cl)cc(Cl)c1)c1ccccn1 (stereo unspecified),inactive
14,Cc1ccc(CN(C(=O)Cn2nnc3ccccc32)C(C(=O)NCc2ccco2)c2cccs2)cc1 (stereo unspecified),inactive
15,C[C@H](CO)N1C[C@H](C)[C@H](CN(C)S(=O)(=O)c2cn(C)cn2)OCCCC[C@H](C)Oc2ccc(NC(=O)Nc3cccc4ccccc34)cc2C1=O,inactive
16,Clc1ccc(C(c2ccccc2Cl)C(Cl)Cl)cc1 (stereo unspecified),inactive
17,CC(C)Cc1nn2c(=O)cc(O)nc2s1,inactive
18,Cc1ccc(S(=O)(=O)C(NC(=O)c2ccccc2)=C(Cl)Cl)cc1,inactive
19,Cc1cc(OCC(=O)O/N=C(\N)c2ccccc2)cc(C)c1Cl,inactive
20,Cc1ccc(C(CC(=O)O)NC(=O)CCNC(=O)c2ccco2)cc1 (stereo unspecified),inactive
21,CC(C)CC#Cc1ccc2c(c1)O[C@H](CN(C)Cc1ccccc1)[C@@H](C)CN([C@H](C)CO)S2(=O)=O,inactive
22,COc1cc(-c2cnc3c(NC=O)cc(-c4ccccc4Cl)cn23)cc(OC)c1OC,inactive
23,COc1cc(-c2cnc3c(NC=O)cc(-c4ccccc4)cn23)cc(OC)c1OC,inactive

row,SMILES,outcome
1,O=C(O)c1cccc(N2C(=O)CSC2c2c(F)cccc2Cl)c1 (stereo unspecified),inactive
2,Cc1cc(C)c(NC(=O)c2ccc(S(=O)(=O)N(C)C)cc2)c(C)n1,inactive
3,CN(C)c1ncnc2c1ncn2C1OC(CO)C(O)C1O (stereo unspecified),inactive
4,OC[C@@H]1CN(Cc2ccccc2)C[C@H](n2cnc3c(NCc4ccco4)ncnc32)O1,inactive
5,CS(=O)(=O)N1CCCC(C(=O)NCc2ccccn2)C1 (stereo unspecified),inactive
6,COc1ccc(CN(C)C[C@@H]2OCCCC[C@H](C)Oc3ccc(NS(C)(=O)=O)cc3C(=O)N([C@@H](C)CO)C[C@@H]2C)cc1,inactive
7,C[C@@H]1CN([C@H](C)CO)C(=O)c2cc(C#CC(C)(C)O)cnc2O[C@H]1CN(C)C(=O)c1ccccc1F,inactive
8,Cc1noc(C)c1NC(=O)N(C)C[C@H]1Oc2c(NC(=O)c3nc4ccccc4s3)cccc2C(=O)N([C@H](C)CO)C[C@H]1C,inactive
9,COc1ccc(S(=O)(=O)N(C)C[C@H]2Oc3c(NS(=O)(=O)c4ccc(C)cc4)cccc3C(=O)N([C@H](C)CO)C[C@H]2C)cc1,inactive
10,Cc1ccc(-c2cnc3c(c2)C(=O)N([C@@H](C)CO)C[C@@H](C)[C@H](CN(C)C)O3)cc1,inactive
11,Cc1nn(C)c(C)c1N1C(=O)c2cccc3c(Br)ccc(c23)C1=O,inactive
12,CCC(=O)N1C[C@H](C)[C@@H](OC)CN(C)C(=O)c2cc(NC(=O)Nc3cccc(F)c3)ccc2OC[C@H]1C,inactive
13,C[C@H](CO)N1C[C@H](C)[C@@H](CN(C)Cc2ccc(Oc3ccccc3)cc2)Oc2ccc(N(C)C)cc2CC1=O,inactive
14,O=C(O)CSCC(=O)NCc1ccc(Cl)cc1Cl,inactive
15,Cc1cc(Br)ccc1NC(=O)CN(C)C(=O)CCSc1ccc(F)cc1,inactive
16,CC(=O)CS(=O)(=O)c1ccc(Oc2ccc(S(=O)(=O)CC(C)=O)cc2)cc1,inactive
17,Cc1ccc(S(=O)(=O)N2CCN(C(=O)N3CCOCC3)CC2)cc1C,inactive
18,COc1ccccc1N1CCN(c2ccc(-c3ccccc3)nn2)CC1,inactive
19,Cn1c(CO)cnc1SCC(=O)c1ccc(Cl)cc1,inactive
20,CCN(CC)C(=O)CSc1nnc(-c2cccnc2)n1Cc1ccccc1,inactive
21,Cc1ccc(S(=O)(=O)NC2=NCCCCC2)cc1,inactive
22,Cc1ccc(S(=O)(=O)N[C@H]2C=C[C@@H](CC(=O)NCCN3CCCCC3)O[C@H]2CO)cc1,inactive
